Results as given in PubChem BioAssay (NCATS).
Records with an inconclusive call do not appear. Unmarked numbers belong to inactive results. Calls of active or inactive are those of the source. Calls come from the whole dose curve; as a rule, active = well fitted inhibition curve with a large enough effect; inconclusive = small, poorly fitted or top-dose-only effect; inactive = flat fitted curve, though single readings scatter.
Potency is the fitted concentration of half-maximal effect.

The compounds below were run on Zika virus NS2B-NS3 protease (assay: Primary screen GU AMC qHTS for Zika virus inhibitors (AID 1347154; note: nearly all actives have a fitted effect of over 70% in size;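 for activity change, negative = inhibition: 0% = no-inhibitor control and -100% = no-enzyme control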)). Conditions: Zika NS2B-NS3 unlinked protease, AMC fluorogenic substrate; series mostly up to 54.1 µM; activity change, negative = inhibition: at the top concentration.
How it was run: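 Unlinked Zika NS2B hydrophilic domain–NS3 protease complex at 25 nM in 10 mM Tris-HCl pH 8.0, 0.01% Tween 20, with an AMC peptide substrate. Fluorescence change (340/450 nm) over 15 min at room temperature, normalized to controls, fitted to 4-parameter Hill.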
For `NS(=O)(=O)c1cc2c(cc1Cl)CN(C1CCCCC1)C2=O`, the “activity change, negative = inhibition” value was -7.03%.
With `CN1N=C(C(N)=O)CCC1=O` the “activity change, negative = inhibition” value was 5.1%.
In the case of `CCCCCC[C@@H](CCC)C(=O)O`, the “activity change, negative = inhibition” value is reported as -1.77%.
`CO/N=C(\C(=O)O)c1csc(NC(=O)CCl)n1` was tested, and the “activity change, negative = inhibition” value was 5.28%.
In the case of `CN1CCN(N)CC1`, the “activity change, negative = inhibition” value is reported as -2.04%.
In the case of `CCCC(=O)c1cc(O)c(O)cc1O`, the Potency is reported as 5.62 µM (active).
With `Nc1ncnc2c1ncn2Cc1c(F)cccc1Cl` the “activity change, negative = inhibition” value was -3.98%.
In the case of `C[C@@H]1C[C@H]2[C@@H]3CCC4=CC(=O)C=C[C@]4(C)[C@@]3(F)[C@@H](O)C[C@]2(C)[C@@]1(O)C(=O)COC(=O)c1ccncc1`, the “activity change, negative = inhibition” value is reported as 1.11%.
In the case of `O=C(O)c1ccccc1Nc1cc(Cl)ccc1C(=O)O`, the “activity change, negative = inhibition” value is reported as -8.54% [at 25.8 µM].
In the case of `CC(=O)N(CC(O)CO)c1c(I)c(C(=O)NCCO)c(I)c(C(=O)NCC(O)CO)c1I` (stereo not drawn), the “activity change, negative = inhibition” value is reported as -2.46%.
`CCCCCCCC(=O)[O-].CCCCCCCC(=O)[O-].[Zn+2]` was tested, and the “activity change, negative = inhibition” value was -10.5%.
With `CC(C)C[C@@H]1[C@H](c2ccccc2)OC(=O)N1CCCN1CCCCCC1` the “activity change, negative = inhibition” value was -0.466%.
In the case of `CCN(CC)CC(=O)Nc1c(C)cccc1C(=O)OC`, the “activity change, negative = inhibition” value is reported as -2.42%.
With `C#CC(C)(CC)OC(=O)c1ccccc1C(=O)O` (stereo not drawn) the “activity change, negative = inhibition” value was -3.84%.
With `COc1ccccc1N1CCN(CC(O)COc2cc(OC)c(OC)c(OC)c2)CC1` (stereo not drawn) the “activity change, negative = inhibition” value was -1.7%.
With `CC(C)=CCC/C(C)=C/CC/C(C)=C/CCC(=O)OC/C=C(\C)CCC=C(C)C` the “activity change, negative = inhibition” value was 0.793%.
With `CCCCCC(=O)O[C@]1(C(C)=O)CC[C@H]2[C@@H]3CCC4=CC(=O)CC[C@]4(C)[C@H]3CC[C@@]21C` the “activity change, negative = inhibition” value was -13.9%.
`O=C(Oc1ccccc1)c1ccccc1O` was tested, and the “activity change, negative = inhibition” value was 1.07%.
`COC(=O)c1cc(Cl)c(NC(C)=O)cc1OC` was tested, and the “activity change, negative = inhibition” value was -7.83%.
`CC(=O)O[C@H]1CC[C@@]2(C)C(=CC[C@@H]3[C@@H]2CC[C@]2(C)C(C(C)=O)=CC[C@@H]32)C1` was tested, and the “activity change, negative = inhibition” value was -4.58%.
For `CN(C)CCN(Cc1ccsc1)c1ccccn1`, the “activity change, negative = inhibition” value was -5.54%.
With `Brc1ccccc1-c1ccccc1` the “activity change, negative = inhibition” value was -1.5% [at 104 µM].
`O=C(O)CCCC[C@@H]1SC[C@@H]2NC(=O)N[C@@H]21` was tested, and the “activity change, negative = inhibition” value was -2.63%.
For `O=C(OCC(O)CO)c1ccccc1Nc1ccnc2c(C(F)(F)F)cccc12` (stereo not drawn), the “activity change, negative = inhibition” value was -9.45%.
With `CCCCCCCCCCCCCC[N+](C)(C)C` the “activity change, negative = inhibition” value was -13.2%.
In the case of `Cc1c(C)c2c(c(C)c1OC(=O)CCC(=O)OCCO)CC[C@@](C)(CCC[C@H](C)CCC[C@H](C)CCCC(C)C)O2`, the “activity change, negative = inhibition” value is reported as 3.43%.
`CC(CC(C#N)(c1ccccc1)C(C)C)N(C)C` (stereo not drawn) was tested, and the “activity change, negative = inhibition” value was -3.06%.
With `C[N+](C)(CCOc1ccccc1)Cc1cccs1` the “activity change, negative = inhibition” value was -1.95%.
`C[C@@H](C1=C(CCN(C)C)Cc2ccccc21)c1ccccn1` was tested, and the Potency was “inactive”.
`C/C=C(/C(=C/C)c1ccc(OC(C)=O)cc1)c1ccc(OC(C)=O)cc1` was tested, and the “activity change, negative = inhibition” value was -4.78%.
For `CCC(=O)Oc1ccc2c(c1)CC[C@@H]1[C@@H]2CC[C@@]2(C)[C@H]1C[C@@H](OC(=O)CC)[C@@H]2OC(=O)CC`, the “activity change, negative = inhibition” value was -14.8%.
`O=C1Nc2cc(Cl)ccc2Oc2ccccc21` was tested, and the “activity change, negative = inhibition” value was 2.12%.
With `Oc1ccccc1-c1nnco1` the “activity change, negative = inhibition” value was -10.8%.
In the case of `CO[C@@H]1[C@@H](OC)[C@H](C)[C@@](O)(CC(=O)O)O[C@H]1[C@H](C)[C@H]1O[C@@]2(CC[C@@](C)([C@H]3CC[C@@](C)([C@@H]4O[C@@H]([C@H]5O[C@](C)(O)[C@H](C)C[C@@H]5C)C[C@@H]4OC4C[C@H](OC)[C@@H](OC)[C@H](C)O4)O3)O2)C[C@H](O)[C@H]1C` (stereo partly drawn), the “activity change, negative = inhibition” value is reported as -4.53%.
For `Nc1nnnn1-c1ccccc1`, the “activity change, negative = inhibition” value was 0.823%.
`O=C(O)[C@H](O)[C@@H](O)[C@H](O[C@@H]1O[C@H](CO)[C@H](O)[C@H](O)[C@H]1O)[C@H](O)CO` was tested, and the “activity change, negative = inhibition” value was -2.59%.
With `OC1(c2ccccc2)CCNCC1` the “activity change, negative = inhibition” value was 1.76%.
With `OCCc1ccccc1` the “activity change, negative = inhibition” value was 3.36%.
